# Test results: ChEMBL document CHEMBL4513216, “Probing the Open Global Health Chemical Diversity Library for Multistage-Active Starting Points for Next-Generation Antimalarials” (ACS Infect Dis, 2020)
# In all, about 69,000 compounds went through this assay and about 8,600 (12%) showed an effect of 50% or more. What follows is part of a selection rich in strong results, with near analogues and random picks from the rest.
# System: Plasmodium berghei
# Test: Screen against P. berghei liver stage (PbLuc), transformed with Luciferase, at 10uM
# Type: functional, HepG2
# Details: tested at 10 uM
row,Compound,INHIBITION [%]
1,Cc1cc(C(=O)N2CCc3nnc(N)cc3C2)c(C)n1C1CC1,-15.8
2,CN1CCC/C1=N\S(=O)(=O)c1ccc(NC(=O)c2ccc(Cl)cc2)cc1,15.6
3,CC(C)N1CCC2(CC1)C(=O)N(c1cccnc1)c1ccc(F)cc12,28.2
4,CN1CCN(C(=O)c2occc2CN2C(=O)Cc3ccccc32)CC1,37.9
5,Cc1noc(OCc2ccc(C#N)cc2)n1,64.5
6,COc1ccnc(CNc2nc(C)nc(C)c2C)c1,-27.6
7,COCCNc1nnc(S(=O)(=O)CCC(C)(C)C#N)s1,52.1
8,O=C(NCCc1cc2nc(-c3ccncc3)ccn2n1)C1CCOCC1,17.14
9,O=C1CCNc2cc3c(cc2CN1Cc1ccco1)OCO3,4.82
10,NC(=O)c1ccc(-n2ccnc2-c2cccc(O)c2)cc1N1CCCC1,63.5
11,COc1ccc(CN2CCO[C@H]3CN(C4CCC4)CC[C@H]3C2=O)cc1,17.2
12,Cc1nn(C)c2nc(N(CCN(C)C)CC3CCCO3)sc12 (centres undefined),35.3
13,CCc1nccn1C1CCCN(C(=O)c2ccc3c(c2)OCO3)C1 (centres undefined),34.9
14,COc1ccccc1CC(=O)N1CCC(NCc2ccncc2)CC1,22.275
15,NS(=O)(=O)CCNC(=O)c1nnn(-c2ccc(F)cc2)c1C1CC1,36.8
16,CN(C)c1ncnc2c1CCN(C(=O)c1cccnc1)CC2,20.6
17,Cc1ccc(O)c(CN2CCCCC2CCN2CCOCC2)c1 (centres undefined),30.3
18,CC(C)CN1CCC2(CC1)CC(NS(C)(=O)=O)c1ccccc1O2 (centres undefined),6.55
19,CC[C@@H]1N(Cc2ccncc2)CCC[C@]12CCC(=O)N2CCOC,25.3
20,COCC(=O)N1CCOCC2(CCN(Cc3cccs3)C2)C1 (centres undefined),-13.2
21,COCCCNC(=O)c1cc(-c2ccc(OC)cc2)nn1C,3.19
22,COc1ccc2c(c1)OCC(Cc1ccc(N)nc1C)C2 (centres undefined),76.3

row,Compound,INHIBITION [%]
1,CNC(=O)c1cc2c(nc1N(C)C)CCN(S(=O)(=O)C1CC1)CC2,9.3
2,CCn1cc(-n2cc3nc(N(C)C)[nH]cc-3c2=O)cn1,-13
3,Cc1ccc(N2N=C(C(N)=O)S(=O)(=O)c3cccnc32)cc1,41.5
4,CCN(CC)c1ccc(C(=O)N2CCCC(n3cncn3)C2)cn1 (centres undefined),-12.7
5,COc1cc(CNCc2ccnc(N3CCOCC3)c2)cc(OC)c1,19.2
6,CN(CCOc1cccc(F)c1)Cc1nc2c(cnn2C)c(=O)[nH]1,55.2
7,Cc1ncc(CC(=O)N2CCC(N3C[C@@H](C)O[C@@H](C)C3)CC2)c(=O)[nH]1,37.4
8,CN(C)S(=O)(=O)N1CCCC(c2nccn2Cc2cccnc2)C1 (centres undefined),11.9
9,CC(Cn1ccnc1)NC(=O)N(C)Cc1ccc2c(c1)OCO2 (centres undefined),7.12
10,Cc1cccc(CN2CCCC3(CCN(CC4CCCO4)CC3)C2)n1 (centres undefined),53
11,Cc1ccc(NC(=O)c2n[nH]c(-n3cnnc3)n2)cc1,-5.59
12,O=C1CN(C(=O)c2cccc(C(F)(F)F)c2)CC(O)CN1CC1CC1 (centres undefined),25.3
13,CCC(=O)N1CCC(c2nc3c(c(NC)n2)CN(C)CC3)C1 (centres undefined),-22.6
14,CC(C)(C)c1nnc(CN2CCOC(Cn3cccn3)C2)o1 (centres undefined),59.7
15,COc1ccc(CN2CCO[C@H]3[C@H](OCCN4CCCC4)CC[C@@H]32)cc1,0.618
16,Cc1cc(C)c2nc(C)c(C(=O)N3CCC(CCN(C)C)CC3)cc2c1,36.8
17,COC(=O)c1ccc(N2CCN(C(=O)c3ccn(C)c(=O)c3)CC2)cc1,54.5
18,Cc1nc(C(=O)N2CCCC2c2cncc(CN3CCCC3)n2)co1 (centres undefined),-33.6
19,Cc1nn(C)c(=O)c2nn(-c3ccc(Cl)cc3)c(C)c12,28.5
20,CC(C)CC(=O)NS(=O)(=O)c1ccc(C#N)cc1C(F)(F)F,2.3
21,CCOCC(=O)N1Cc2[nH]nc(COCC3CC3)c2C1,2.4
22,Cc1ccc(-c2nc(CN3CCOC(Cn4cccn4)C3)no2)cc1 (centres undefined),-13.5

row,Compound,INHIBITION [%]
1,COCCCNC(=O)CN(C)C(=O)c1cc(Cl)ccc1O,-15.8
2,Cc1c(C)c2c(c(C)c1O)CC[C@](C)(C(=O)O)O2 [(R)-TROLOX],-10.3
3,CCN1CC2(CC1=O)CN(Cc1cnn(C)c1)CCN(C(=O)N(C)C)C2 (centres undefined),20.9
4,O=C(NC1CCCCC1)N1CCn2c(nnc2C2CCCN2)C1 (centres undefined),44.1
5,CC(C)COc1cncc(N2CCCN(CC(F)(F)F)CC2)n1,-1.04
6,Cc1nc(-c2cc(Cl)c3c(c2)CC(CN)O3)c[nH]1 (centres undefined),24.4
7,Cc1ccc(C(=O)N2C[C@H](N3CCOCC3)[C@@H]3OCCC[C@@H]32)cn1,50.3
8,CC1(C)CN(c2cc(C3CC3)ncn2)C[C@]1(C)O,-1.04
9,CCOC(C)c1noc(CN2CCN(Cc3ccno3)CC2)n1 (centres undefined),33.4
10,CNC(=O)c1nc(COc2ccc3c(c2)OCO3)no1,53.7
11,COc1ccc(C)cc1NC(=O)Nc1cnc(N2CCOCC2)nc1,50.2
12,COCC1COCCC12CCN(CCc1ccccc1)CC2 (centres undefined),2.3
13,Cc1ccccc1C(CNc1ncnc2c1CCNC2)N(C)C (centres undefined),-2.98
14,CC(C)c1cc2c(s1)NC(c1ccccc1)NC2=O (centres undefined),9.63
15,CC(C)Cc1nc(CNCc2cccc(N3CCCC3=O)c2)no1,-20.5
16,O=c1c2c[nH]c(N3CCOCC3)nc-2cn1-c1ccc2c(c1)OCO2,-21.5
17,c1ccc(Cc2nnc(CN3CCCC(Cn4cncn4)C3)o2)cc1 (centres undefined),-15.3
18,CCc1ccc(CN2CCC3(CC(C(=O)NCC(C)C)=NO3)C2)o1 (centres undefined),32.5
19,c1ccc(CCCN2CCCC2Cn2cncn2)cc1 (centres undefined),-25.9
20,CCOC(=O)C1CCN(c2cc(C(=O)N3CCOCC3)nc(C)n2)CC1,62.9
21,CC(C)C(=O)N1CCCC2(CCCN2CC2CCCC2)C1 (centres undefined),-26.5
22,COc1cc(C(=O)Nc2c(C)noc2C)ccc1C,18.6

row,Compound,INHIBITION [%]
1,COCCC(=O)N1CCc2nc(N3CCOCC3)nc(NC(C)C)c2C1,76.5
2,Clc1ccccc1CCn1ccnc1-c1cn(C2CCNCC2)nn1,22.4
3,O=S(=O)(NCC1OCCc2cn(CC3CCOCC3)nc21)C1CC1 (centres undefined),29.8
4,Cc1cccc(CN2CCCC3(CCC(=O)N3CCN(C)C)CC2)n1 (centres undefined),-6.05
5,O=C(c1ccccn1)N1CCCN(Cc2nnc(C3CC3)o2)CC1,-57.4
6,COCCOc1cccc(C(=O)N2CCCC(n3ccnc3C)C2)c1 (centres undefined),44.3
7,CCc1nccn1C1CCCN(C(=O)Cc2cn3ccsc3n2)C1 (centres undefined),-23.9
8,CC(C)C[C@H](N)c1nnc(SCC(N)=O)o1,-21.4
9,Cc1cc(C)nc(NC(=O)NCCCSc2nncn2C)n1,9
10,Cc1cc(C)cc(C(=O)N2CCCC3(CCCC(=O)N3C)C2)c1 (centres undefined),-15.9
11,COCCC1(CNC(=O)Nc2ccc(-n3ccnn3)cc2)CCC1,-12.2
12,OC(CNc1nc(C2CCCC2)nc2c1CCNCC2)C(F)(F)F (centres undefined),52.1
13,COCCC(=O)N(C)Cc1nc(C(F)(F)F)cs1,-26.8
14,Cc1cnc(C(=O)N[C@H]2CN(CCS(C)(=O)=O)C[C@@H]2C2CC2)cn1,53.9
15,CCOCCS(=O)(=O)c1nnc(NCCOC)s1,12.2
16,CN(C)c1nccc(N2CCO[C@H]3CN(Cc4ccco4)C[C@H]32)n1,-23.4
17,COc1cccc2c1OCC(C(=O)NCCc1nnc(C)s1)C2 (centres undefined),65.6
18,CNC(=O)C1(CCCc2cnccn2)CCN1CCc1ccccc1 (centres undefined),23.8
19,Cc1n[nH]c(C)c1NC(=O)CN1CCc2c(nc(C(C)C)n2C)C1,-2.48
20,COc1ccccc1N1CCN(C(=O)Cn2nc(C)cc2C)CC1(C)C,52.8
21,CCC(NC(=O)c1cnc(-c2cccnc2)nc1)c1ccnn1C (centres undefined),-31.4
22,CNC(=O)C1CN(C(C)C)CCN1c1ncccn1 (centres undefined),47.1

row,Compound,INHIBITION [%]
1,CC(C)(C)c1cnc(CN2CCN(c3ncccn3)CC2)o1,24.3
2,Cc1csc2c(=O)n3c(nc12)CCN(C(=O)c1ccccn1)CC3,35.2
3,Cc1cc(C(=O)N2CCCC(n3ccnc3C)C2)c(C)s1 (centres undefined),18.2
4,Fc1cnccc1CN1CCCC2(CCN(c3ncccn3)CC2)C1,30.3
5,O=C(Cc1ccccc1)N1Cc2nccn2CC(CN2CCCC2)C1 (centres undefined),11.3
6,COc1ncccc1CN1CCc2[nH]nc(C(=O)N3CCCC3C)c2C1 (centres undefined),-12.2
7,COCc1cc(O)nc(C2CCCN(Cc3cccc(OC)c3)C2)n1 (centres undefined),57.5
8,Cc1cnc(-c2nc(C3CCCN(Cc4cccs4)C3)no2)cn1 (centres undefined),14.975
9,O=c1cc(N2CCOCC2)cnn1CCc1ccc(F)cc1,-0.529
10,Cc1ccc2[nH]c(=O)c(CNCCCN3CCOCC3)cc2c1,-37
11,COC(=O)N1CCC(NC(=O)c2cc(S(N)(=O)=O)ccc2C)CC1,14.6
12,Cc1nc(C(=O)N2CCN(S(C)(=O)=O)[C@@H]3CS(=O)(=O)C[C@@H]32)cs1,39.8
13,CN(Cc1ccsc1)C(=O)Nc1ccc(=O)n(C)c1,47.4
14,COCc1ccccc1C(=O)N1CCCC(c2cc(C)[nH]n2)C1 (centres undefined),40.9
15,c1ncn(Cc2cn3c(n2)CN(CC2CCCCC2)CC3)n1,-10.3
16,Cc1noc(C)c1CN1CCc2ncnc(-c3ccoc3)c2CC1,68.4
17,Cc1ccc(C(=O)Oc2cc(=O)n3cccc(C)c3n2)cc1,59.8
18,CCc1noc(CN(CC)C(=O)C2CC(=O)N(Cc3ccncc3)C2)n1 (centres undefined),53.2
19,c1cc(CNCc2ccnc(N3CCCC3)c2)c2c(c1)OCO2,-17.2
20,COC(=O)C1CCN(c2cc(C)nc(-c3ccncc3)n2)CC1,-53.5
21,Cc1ccc(C(=O)N2C[C@@H]3CCCO[C@@H]3[C@H](N3CCCC3)C2)cn1,30.5
